# Measured values taken from PubChem BioAssay (NCI).
# Compounds without any hit were thinned out: in the full panel of roughly 83,000, 20% have a hit.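 In brief: 96-well plates, 48 h treatment, single concentration, percent growth endpoint.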 Values without a mark were called inactive. The source made the active and inactive calls. How the source made its calls: active means growth percent below 10; inactive means the rest.
# What was measured:
# Assay in all cases: NCI-60 one-dose screen, 48 h (100 = growth as untreated, 0 = no growth, -100 = all killed)
# [1] = system: SK-MEL-2 melanoma; conditions: 10 µM unless noted
# [2] = system: EKVX NSCLC; conditions: 10 µM unless noted
# [3] = system: SN12C renal; conditions: 10 µM unless noted
# [4] = system: UO-31 renal; conditions: 10 µM unless noted
# [5] = system: TK-10 renal; conditions: 10 µM unless noted
# [6] = system: A498 renal; conditions: 10 µM
# [7] = system: HL-60(TB) leukemia; conditions: 10 µM unless noted
# [8] = system: CCRF-CEM leukemia; conditions: 10 µM unless noted
# [9] = system: SR leukemia; conditions: 10 µM unless noted
# [10] = system: RPMI-8226 leukemia; conditions: 10 µM unless noted
# [11] = system: OVCAR-8 ovarian; conditions: 10 µM unless noted
# [12] = system: OVCAR-5 ovarian; conditions: 10 µM unless noted
# [13] = system: OVCAR-4 ovarian; conditions: 10 µM unless noted
# [14] = system: SK-OV-3 ovarian; conditions: 10 µM unless noted
# [15] = system: IGROV1 ovarian; conditions: 10 µM unless noted
# [16] = system: OVCAR-3 ovarian; conditions: 10 µM unless noted
# [17] = system: HS 578T breast; conditions: 10 µM unless noted
# [18] = system: CAKI-1 renal; conditions: 10 µM unless noted
# [19] = system: MOLT-4 leukemia; conditions: 10 µM unless noted
# [20] = system: ACHN renal; conditions: 10 µM unless noted
Compound,growth [1],growth [2] [%],growth [3],growth [4],growth [5] [%],growth [6],growth [7],growth [8],growth [9],growth [10],growth [11],growth [12] [%],growth [13] [%],growth [14],growth [15] [%],growth [16],growth [17],growth [18] [%],growth [19],growth [20]
CC(=O)ONc1ccc([N+](=O)[O-])c(C(F)(F)F)c1,102%,87.6,107%,77.2%,112,103%,90%,97.7%,103%,93.9%,109%,103,98.2,94.7%,107,104%,90.7%,–,–,–
Oc1ccc2c3c1OC1[C@@H](O)CC[C@@]4(O)[C@@H](C2)N(CC2CCC2)CC[C@]314 (stereo not given in full),118%,99.7,103%,83.2%,106,94.7%,102%,97.5%,99.5%,103%,104%,–,98.2,109%,103,116%,105%,94,97.7%,–
O=[N+]([O-])c1cnc[nH]1,102%,109,103%,94.8%,111,–,134%,103%,117%,107%,109%,108,114,110%,127,112%,106%,–,114%,118%
C=COC(=O)CCN1CC1,115%,103,102%,90.6%,110,77.4%,92.3%,105%,100%,104%,104%,110,107,101%,108,112%,104%,–,–,–
N#C[S-].[Au+].c1ccc(CN2[CH-]N(Cc3ccccc3)C(c3ccccc3)=C2c2ccccc2)cc1,-1.84% (active),12.6,6.67% (active),4.03% (active),17.6,-37.3% (active),–,1.1% (active),–,-16.4% (active),12.1%,36.8,19.4,-0.746% (active),30.3,-6.54% (active),36.3%,–,3.58% (active),2.08% (active)
O=P(N1CC1)(N1CC1)N1CCc2ccccc21,121%,119,92.4%,92.2%,110,106%,–,104%,–,–,103%,112,115,111%,130,107%,106%,–,–,108%
O=C1NC(=O)C(=Cc2ccc(OCCCCC3CCCCC3)c(Cl)c2)C(=O)N1,89.5%,95.9,77.3%,81.2%,94.1,82.7%,–,90.1%,106%,97.7%,101%,98.8,105,99.9%,104,106%,105%,–,–,104%
COC(=O)[C@@H](C)C[C@H](Cc1ccccc1)NC(=O)c1nc([C@@H](C[C@H](C(C)C)N(C)C(=O)[C@@H](NC(=O)[C@H]2CC(=O)CCN2C)C(C)C)OC(C)=O)sc1C(C)C,5.7% (active),30,17.5%,29.6%,46.5,–,-36.7% (active),9.87% (active),10.9%,-3.35% (active),8.46% (active),35.5,45.8,29.1%,14.4,-15.6% (active),9.66% (active),–,15%,21.9%
C=C1[C@@H](C)[C@H]2[C@H](Cc3ccccc3)NC(=O)[C@]23[C@@H](O)/C=C/[C@@](C)(O)C(=O)[C@@H](C)C/C=C/[C@H]3[C@@H]1O,65.1%,57.2,66.1%,31.6%,39.6,–,73.4%,48%,64.3%,68.4%,69.3%,38.1,53.7,38.1%,70.5,46.2%,-11.7% (active),–,61.5%,45.6%
COP(=O)(OC)C(O)c1ccc(Cl)cc1 (stereo not given),109%,98.4,108%,83.3%,96.5,98.5%,98.9%,112%,96.1%,104%,108%,112,104,111%,103,94.7%,94.1%,–,119%,–
COC(=O)[C@@H](C)C[C@H](Cc1ccccc1)NC(=O)c1csc([C@@H](C[C@H](C(C)C)N(C)C(=O)[C@@H](NC(=O)[C@H]2CCCCN2C)C(C(F)(F)F)C(F)(F)F)OC(C)=O)n1,34.5%,40.4,28.3%,33.1%,28.5,-4.49% (active),–,4.93% (active),5.49% (active),11.2%,16.8%,39.6,–,16.4%,20.2,-42.5% (active),17.6%,–,5.94% (active),28.2%
CCCCCCCCC(CO)NCCc1ccccc1 (stereo not given),96.3%,119,99.4%,88.1%,98.8,95.2%,70.1%,62%,76.7%,80.4%,81.1%,101,108,102%,105,107%,106%,–,60.5%,–
O=c1[nH]c2ccc([N+](=O)[O-])cc2c(=O)o1,111%,107,98.2%,90.7%,104,–,–,96.1%,–,98.5%,104%,101,98.8,102%,105,113%,–,–,–,93.3%
COc1cc([C@@H]2c3cc4c(cc3[C@H](OC(C)=O)[C@H]3COC(=O)[C@H]23)OCO4)cc(OC)c1OC,33.2%,38.3,31.9%,43.7%,65.9,-7.56% (active),–,14.4%,9.46% (active),23.4%,21.1%,56.4,41.3,39.3%,21.2,1.52% (active),46.6%,–,16.7%,28.7%
